Screening results from PubChem.
Pf growth 48h: P. falciparum growth inhibition at 48 hours (one generation) | P. falciparum luciferase growth in erythrocytes, 48 h | Potency, µM (top dose mostly 28.7 µM), for the others: top-dose activity change, negative = inhibition, actives largely listed as inhibitors | 310,000 compounds, 5.9% hits; note: potency is the fitted concentration of half-maximal effect; % is set by controls: 0 for no effect and ±100 for the full control effect
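Luminescence readout; reporter = integrated firefly luciferase in P. falciparum. RBC culture at 2% hematocrit, 0.1% parasitemia final, 37 C/5% CO2; decreased signal taken as growth inhibition.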
Sm TGR inh: blocks Schistosoma mansoni thioredoxin glutathione reductase. Q962Y6. purified TGR, DTNB reduction, TNB absorbance 405 nm. Potency, µM (titrated, usually from 114 µM), without a hit: at the highest dose activity change, negative = inhibition, usual class: inhibitors. 360,000 compounds, 3% hits; note: potency is the fitted concentration of half-maximal effect; % is set by controls: 0 for no effect and ±100 for the full control effect; nearly all actives have a fitted effect of over 60% in size
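First, TGR (20 nM dispensed) and NADPH were mixed with compound. Second, a 15 min room-temperature incubation followed. Third, further NADPH and then DTNB were added to start the reaction. Finally, TNB absorbance was monitored kinetically.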
Pf growth 96h: P. falciparum growth inhibition at 96 hour, primary screen for plastid delayed-death inhibitors. AID 504834. Potency, µM (top dose mostly 28.7 µM), for the others: at the top dose activity change, negative = inhibition, most hits filed as inhibitors. P. falciparum luciferase reporter growth, 96 h. 320,000 compounds, 6.9% hits; note: potency is the fitted concentration of half-maximal effect; % is set by controls: 0 for no effect and ±100 for the full control effect
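P. falciparum expressing integrated firefly luciferase, in erythrocytes at 2% hematocrit, 0.05% parasitemia, incubated with compounds 96 h at 37 C, 5% CO2. Growth inhibition read as loss of luminescence; two-generation exposure targets delayed-death apicoplast inhibitors.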
SARS PLP yeast: inhibitors of SARS-CoV papain-like protease in yeast; S. cerevisiae expressing SARS-CoV PLpro, growth rescue; Potency, µM (highest dose often 32.9 µM), for inactives: top-dose activity, positive = growth rescue, hits mostly activators; 330,000 compounds, 0.19% hits; AID 485353; calls by dose curve; note: potency is the fitted concentration of half-maximal effect; 0% is about no effect; nearly all actives have a fitted effect of over 55% in size
HCV inhibitor: HCV inhibition; Huh7.5.1 HCVcc-Cre infection, luciferase reporter, 44 h; Potency, µM (top dose mostly 41.8 µM), inactives show at the highest dose activity change, negative = inhibition, usual class: inhibitors; 340,000 compounds, 3.4% hits; note: potency is the fitted concentration of half-maximal effect; % is set by controls: 0 for no effect and ±100 for the full control effect
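Seed cells (1,000/well) for 4 h; treat with compound and infect with HCVcc-Cre, moi about 0.5. Incubate 44 h, then detect luciferase activity.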
HCMV antiviral: blocks human cytomegalovirus replication; HFF cells, HCMV-luciferase reporter, 72 h; stronger effect = lower value; 410,000 compounds, 4.5% hits; activity change, negative = inhibition, % at 57.5 µM; in the data active = activity change below about -60%; inconclusive = no clear call, values can overlap the other calls; inactive = above about -39%; note: % is set by controls: 0 for no effect and ±100 for the full control effect
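Luciferase read-out from HCMV-luciferase-infected HFFs (MOI 1 PFU/cell) 72 h post infection at 37C; compounds added after 16 h cell attachment; activity normalized between buffer-only basal and Salinomycin (10uM) inhibitor controls.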
Numbers without * were called inactive; ? = inconclusive; / = not tested or not shown; [ ] = another dose, or the depositor's remark. Compounds with a hit are over-represented: about 15% of the library has one in this group of screens. Unless noted, calls come from the whole dose curve; as a rule, active = well fitted curve in the direction sought with a large enough effect; inconclusive = small, poorly fitted or top-dose-only effect, or another doubt; inactive = no such curve, though single readings can be large; an effect the other way counts as inactive or inconclusive.

SMILES	Pf growth 48h	Sm TGR inh	Pf growth 96h	SARS PLP yeast	HCV inhibitor	HCMV antiviral
O=C(Nc1ccccc1F)N1C[C@@H]2[C@H](c3ccccc31)[C@H](CO)N2C(=O)Nc1ccccc1	/	/	/	/	/	1
S=C(NCCCN1CCOCC1)NCCCN1CCOCC1	3%	1%	-13%	17%	-9%	-23
CN1C(CCl)Nc2cc(Cl)c(S(N)(=O)=O)cc2S1(=O)=O (configuration not stated)	-20%	/	12µM*	/	25%	-18
Cc1ccc(-c2nc3c4ccccc4ccn3c2CN2CCCCC2)cc1	9.3µM*	0%	-14%	1%	-16%	19
Cc1ccc2nc(-c3cccc(Cl)c3)c(Nc3ccc4c(c3)OCO4)n2c1	/	0%	/	/	/	27
COc1ccc(-c2c(-c3ccc(OCC(=O)NN)cc3O)n[nH]c2C)cc1	?	2%	9.3µM*	4%	-16%	18
Fc1ccccc1N1CCN(C2CCCN(Cc3cccc(C(F)(F)F)c3)C2)CC1 (configuration not stated)	13%	-29%	?	1%	?	-18
COC(=O)c1ccc(COc2ccccc2/C=C(\C#N)C(=O)Nc2c(C)cccc2C)cc1	?	6%	13µM*	-11%	?	-25
Cc1cc(NC(=O)CCNS(=O)(=O)c2ccc3c(c2)oc(=O)n3C)ccc1Br	/	-12%	/	/	/	-9
Cc1ccc(/C=N/n2c(-c3ccccc3)n[nH]c2=S)cc1	10%	9%	8%	0%	5%	-21
CCOC(=O)N1CCN(C(=O)CN(C)S(=O)(=O)c2ccc(OCC)cc2)CC1	-3%	-1%	36%	1%	7%	4
COc1cccc(C(=O)Nc2ccc(Cl)c(-c3nc4ccccc4[nH]3)c2)c1	/	7%	/	/	/	-89*
Cc1ncc(CO)c(/C=N/NC(=O)c2cc3c(s2)CCCC3)c1O	?	-1%	?	15%	7.9µM*	-66*
COc1cccc(C=C2SC(=S)N(Cc3ccco3)C2=O)c1OC	/	/	/	/	/	-34
Cc1ccc(NC(=O)Cn2c(=O)n(CCC(=O)NCc3ccccc3Cl)c(=O)c3ccccc32)cc1	/	7%	/	/	/	-86*
CCC1(c2ccc(F)cc2)NC(=O)N(CC(=O)c2cc(C)n(C3CC3)c2C)C1=O (configuration not stated)	15µM*	2%	?	3%	-1%	-11
Cc1ccc2onc(CC(=O)N3CCN(c4ccccc4)CC3)c2c1	/	1%	/	/	/	1
CC/C(=N\N1CCCCCC1)c1c(O)n(-c2ccc(C)cc2)c(=O)[nH]c1=O	?	2%	2.1µM*	-14%	4%	-19
CN(C)c1ccc(C(=C2C=CC(=[N+](C)C)C=C2)c2ccc(N(C)C)cc2)cc1	0.3µM*	/	0.19µM*	/	/	/
Cc1ccc(/C=C/C(=O)NCc2ccco2)o1	-7%	13µM*	-21%	-7%	1%	-20
CCC(C(=O)Nc1ccccc1)n1nc(-c2cc(C)ccc2C)ccc1=O (configuration not stated)	/	-8%	/	/	/	6
COc1ccc(C#Cc2c(-c3ccsc3)oc3ccc(-c4cc(OC)c(OC)c(OC)c4)cc23)cc1	/	/	/	/	9%	-8
C[C@@H]1CN([C@H](C)CO)C(=O)CCCn2nncc2CO[C@H]1CN(C)Cc1cccc2c1OCCCO2	/	/	/	/	/	8
COc1ccc(NC(=O)c2cc(S(=O)(=O)N3CCc4ccccc43)cn2C)cc1	9.3µM*	-13%	-10%	7%	-16%	20
COc1cc(/C=N/NC(=Nc2ccc(C)cc2)c2nc3ccccc3s2)ccc1O	-41%	-15%	/	-4%	?	-68*
O=C1ON=C(c2ccccc2)/C1=C/c1ccc(O)cc1	-2%	?	-22%	0%	8%	205
COC(=O)c1ccc(NC(=O)CSc2nnc(COc3ccccc3)n2C)cc1	8.3µM*	4%	60%	3%	4%	6
